Growth data for five compounds are collected here from PubChem BioAssay (NCI).

Test systems include NCI-H23 lung; NCI-H226 lung; NCI-H322M lung; HOP-62 NSCLC; NCI-H460 lung; NCI-H522 lung; A549/ATCC NSCLC; 786-0 renal; COLO 205 colon; DU-145 prostate; K-562 leukemia; MALME-3M melanoma; MDA-MB-231 breast; RXF 393 renal; SF-268 CNS; SF-295 CNS; SF-539 CNS; UACC-257 melanoma; M14 melanoma.
Holding throughout (assay): NCI-60 one-dose screen, 48 h (100 = growth as untreated, 0 = no growth, -100 = all killed)
What all share (conditions): 10 µM unless noted

Where “and” joins values, the source holds several entries; their conditions need not be identical. Equal entries are not always repeated. This is part of a sample that, as a whole, favours compounds with a hit. Of some 83,000 tested, about 20% had one in any assay.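 Plates (96-well) were seeded with cells, treated with compound at one concentration, and incubated for 48 hours before percent growth was determined.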 Calls of active or inactive are those of the source. The calls were made as follows: active = growth percent below 10; inactive = the rest.

For the compound `N#C/C(=C/c1c(O)ccc2ccccc12)C(N)=O`, the growth in the assay on NCI-H23 lung was 87.1% (inactive); in the assay on NCI-H226 lung, 89% (inactive); in the assay with NCI-H322M lung it was 107% (inactive); in the assay with HOP-62 NSCLC, 81.1% (inactive); in the assay on NCI-H460 lung, 103% (inactive); in the assay with NCI-H522 lung it was 76.4% (inactive). The growth in the assay with A549/ATCC NSCLC was 107% (inactive); in the assay on 786-0 renal, 83.6% (inactive); in the assay with COLO 205 colon it was 105% (inactive); in the assay on DU-145 prostate, 104% (inactive); in the assay with K-562 leukemia it was 97.4% (inactive); in the assay on MALME-3M melanoma, 99.4% (inactive). Also, the growth was 86.4% (inactive) in the assay with MDA-MB-231 breast; 98.3% (inactive) in the assay on RXF 393 renal; 95.4% (inactive) in the assay on SF-268 CNS; 91.2% (inactive) in the assay with SF-295 CNS; 102% (inactive) with SF-539 CNS; 106% (inactive) with UACC-257 melanoma. In addition, the growth in the assay with M14 melanoma was 94.5% (inactive).

In the case of `CC1=C[C@H]2c3c(c(O)c(O)c4oc5cc(O)cc(O)c5c(=O)c34)[C@H](c3cc(O)c(O)c4oc5cc(O)cc(O)c5c(=O)c34)[C@H]2C(C)(C)C1`, the growth is -5.6% (active) and -52.4% (active) in the assay on NCI-H23 lung; 2.7% (active) and -31.2% (active) in the assay on NCI-H226 lung; 12.1% (inactive) and -11.1% (active) in the assay on NCI-H322M lung; -16.2% (active) in the assay on HOP-62 NSCLC; -41.5% (active) and -57.7% (active) with NCI-H460 lung; -50.7% (active) and -52.7% (active) in the assay on NCI-H522 lung. The growth with A549/ATCC NSCLC is -10% (active) and -37.5% (active); in the assay on 786-0 renal, -18.9% (active) and -42.3% (active); in the assay on COLO 205 colon, -44.6% (active); in the assay on DU-145 prostate, 22.6% (inactive) and -4.25% (active); with K-562 leukemia, 2.32% (active); in the assay with MALME-3M melanoma, 10.8% (inactive) and -30.5% (active). In addition, the growth with MDA-MB-231 breast was -7.38% (active) and -58.3% (active); in the assay with RXF 393 renal, -4.11% (active); in the assay with SF-268 CNS it was 10.3% (inactive) and -12.3% (active); in the assay with SF-295 CNS, -47.5% (active) and -27.1% (active); in the assay with SF-539 CNS, -33.5% (active) and -26.5% (active); with UACC-257 melanoma it was 21% (inactive) and 0.565% (active). For the same compound, in the assay with M14 melanoma, the growth was -9.96% (active) and -19.6% (active).

On to `CC(=O)Nc1ccc2cc3ccc(NC(C)=O)cc3nc2c1`, for which the growth in the assay with NCI-H23 lung was 74.2% (inactive) and 75% (inactive); in the assay with NCI-H226 lung, 71% (inactive) and 69.8% (inactive); in the assay on NCI-H322M lung, 64.3% (inactive) and 46.1% (inactive); in the assay with HOP-62 NSCLC it was 70.9% (inactive) and 67% (inactive); in the assay on NCI-H460 lung, 93.6% (inactive) and 106% (inactive); with NCI-H522 lung, 74.3% (inactive) and 77.7% (inactive). For the same compound, the growth with A549/ATCC NSCLC was 107% (inactive) and 115% (inactive); with 786-0 renal it was 63.9% (inactive) and 52.1% (inactive); in the assay on COLO 205 colon it was 93.7% (inactive) and 91.4% (inactive); in the assay on DU-145 prostate it was 64.5% (inactive) and 38.2% (inactive); in the assay on K-562 leukemia, 66% (inactive) and 98.4% (inactive); in the assay on MALME-3M melanoma it was 134% (inactive) and 94.6% (inactive). Also, the growth in the assay with MDA-MB-231 breast is 65% (inactive) and 75.7% (inactive); in the assay on RXF 393 renal it was 82.7% (inactive) and 103% (inactive); with SF-268 CNS, 64.2% (inactive) and 57% (inactive); with SF-295 CNS, 71.9% (inactive) and 57.9% (inactive); in the assay on SF-539 CNS, 96.4% (inactive) and 87.4% (inactive); in the assay with UACC-257 melanoma it was 111% (inactive) and 118% (inactive). In the assay with M14 melanoma, the growth was 88% (inactive) and 87.8% (inactive).

Regarding `CN(C)c1ccc2nc3ccc(N)cc3[n+](-c3ccccc3)c2c1`, the growth in the assay on NCI-H23 lung was 10.4% (inactive) and 20.6% (inactive); with NCI-H226 lung it was 54.7% (inactive) and 72.4% (inactive); with NCI-H322M lung, 66.1% (inactive) and 40.3% (inactive); with HOP-62 NSCLC, 12.6% (inactive) and 42.7% (inactive); in the assay on NCI-H460 lung, 9.65% (active) and 9.63% (active); in the assay with NCI-H522 lung, 14.1% (inactive). The growth was 62.1% (inactive) and -27.6% (active) in the assay on A549/ATCC NSCLC; 56.3% (inactive) and 38.7% (inactive) with 786-0 renal; -62.8% (active) and -12.6% (active) in the assay with COLO 205 colon; 46.7% (inactive) and 2.32% (active) in the assay on DU-145 prostate; 9.29% (active) and 18.5% (inactive) with K-562 leukemia; 4.82% (active) and -9.23% (active) in the assay on MALME-3M melanoma. In addition, the growth is 51.6% (inactive) and 15.7% (inactive) in the assay on MDA-MB-231 breast; 65.6% (inactive) and 73.1% (inactive) in the assay on RXF 393 renal; 30.3% (inactive) and 7.92% (active) with SF-268 CNS; 29% (inactive) and -39.8% (active) in the assay on SF-295 CNS; 19.8% (inactive) and -29.8% (active) in the assay with SF-539 CNS; -12.2% (active) and -21% (active) in the assay on UACC-257 melanoma. In addition, the growth in the assay on M14 melanoma is 40.8% (inactive) and 15% (inactive).

For `COc1cc2nc(N3CCC[C@@H](NC(=O)C4COc5ccccc5O4)C3)nc(N)c2cc1OC` (some centres undefined), the growth was 99.6% (inactive) and 99.7% (inactive) with NCI-H23 lung; 102% (inactive) and 99.7% (inactive) with NCI-H226 lung; 96.1% (inactive) and 102% (inactive) in the assay with NCI-H322M lung; 107% (inactive) and 102% (inactive) in the assay with HOP-62 NSCLC; 105% (inactive) and 107% (inactive) with NCI-H460 lung; 96.4% (inactive) and 93.9% (inactive) in the assay with NCI-H522 lung. For the same compound, the growth in the assay with A549/ATCC NSCLC was 95.7% (inactive) and 93.9% (inactive); in the assay with 786-0 renal, 97.4% (inactive) and 96.9% (inactive); in the assay on COLO 205 colon it was 108% (inactive) and 107% (inactive); with DU-145 prostate, 107% (inactive) and 108% (inactive); in the assay with K-562 leukemia, 97.1% (inactive) and 94.1% (inactive); with MALME-3M melanoma it was 101% (inactive) and 109% (inactive). For the same compound, the growth in the assay with MDA-MB-231 breast was 104% (inactive) and 106% (inactive); with RXF 393 renal it was 105% (inactive) and 88.6% (inactive); in the assay with SF-268 CNS it was 105% (inactive) and 103% (inactive); in the assay on SF-539 CNS, 104% (inactive) and 101% (inactive); with UACC-257 melanoma, 93.5% (inactive) and 92% (inactive); in the assay with M14 melanoma, 105% (inactive) and 101% (inactive).
